Laboratory results taken from ChEMBL document CHEMBL1201862, “PubChem BioAssay data set” (2004).
Hit rate of the full screen: of about 400,000 compounds, about 2,100 (0.53%) were called active. Inconclusive results (about 14%) are left out. The sample holds actives, similar compounds and a random draw of the others, so the mix is not that of the screen. No rule for the calls is given here.

molecular target: Ataxin-2 (Homo sapiens) (UniProt Q99700); experiment: qHTS for Inhibitors of ATXN expression.; type: functional
Sequence (Q99700 whole entry): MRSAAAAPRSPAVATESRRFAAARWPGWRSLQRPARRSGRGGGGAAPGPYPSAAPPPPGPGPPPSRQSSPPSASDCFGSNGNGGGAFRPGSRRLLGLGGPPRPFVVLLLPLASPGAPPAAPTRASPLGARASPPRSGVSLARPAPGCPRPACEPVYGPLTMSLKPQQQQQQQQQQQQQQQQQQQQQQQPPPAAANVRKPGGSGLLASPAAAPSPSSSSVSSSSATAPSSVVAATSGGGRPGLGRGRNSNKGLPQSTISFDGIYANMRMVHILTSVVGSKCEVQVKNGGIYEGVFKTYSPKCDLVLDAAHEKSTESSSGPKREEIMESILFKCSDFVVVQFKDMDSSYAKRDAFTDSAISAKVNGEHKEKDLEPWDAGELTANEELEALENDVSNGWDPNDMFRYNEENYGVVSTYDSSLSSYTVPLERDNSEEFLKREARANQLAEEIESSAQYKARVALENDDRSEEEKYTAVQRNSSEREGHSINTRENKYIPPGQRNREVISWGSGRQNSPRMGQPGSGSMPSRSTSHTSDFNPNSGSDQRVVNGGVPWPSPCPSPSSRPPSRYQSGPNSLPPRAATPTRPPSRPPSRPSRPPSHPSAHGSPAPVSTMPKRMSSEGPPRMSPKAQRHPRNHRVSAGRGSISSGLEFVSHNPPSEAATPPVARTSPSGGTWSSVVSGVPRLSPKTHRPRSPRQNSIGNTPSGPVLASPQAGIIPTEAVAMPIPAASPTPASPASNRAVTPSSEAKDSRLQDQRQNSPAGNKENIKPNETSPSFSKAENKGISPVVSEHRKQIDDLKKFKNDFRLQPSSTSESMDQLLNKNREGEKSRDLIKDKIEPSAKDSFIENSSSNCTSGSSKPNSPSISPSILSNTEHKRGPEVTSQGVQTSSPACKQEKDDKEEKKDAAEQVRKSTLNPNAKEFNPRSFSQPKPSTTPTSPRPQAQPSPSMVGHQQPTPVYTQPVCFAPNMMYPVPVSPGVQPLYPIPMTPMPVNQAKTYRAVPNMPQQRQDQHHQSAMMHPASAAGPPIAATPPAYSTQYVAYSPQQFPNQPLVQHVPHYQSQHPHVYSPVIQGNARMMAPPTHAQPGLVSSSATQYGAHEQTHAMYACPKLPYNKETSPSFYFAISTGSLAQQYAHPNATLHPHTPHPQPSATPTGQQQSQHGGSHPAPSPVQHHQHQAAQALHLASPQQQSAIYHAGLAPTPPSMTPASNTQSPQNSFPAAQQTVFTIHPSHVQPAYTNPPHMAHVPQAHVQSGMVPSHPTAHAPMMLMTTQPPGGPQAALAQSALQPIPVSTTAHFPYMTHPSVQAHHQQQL

Row | Compound | Potency
1 | COc1ccc(C[C@H]2CN3C(=NC[C@@H]3Cc3ccc(O)cc3)N2CCNC(=O)c2ccc(C)c(Br)c2)cc1 | 39.8 µM (active)
2 | Cc1nnc(Sc2cc(NCCCO)c([N+](=O)[O-])c3nonc23)s1 | 21.2 µM (active)
3 | COc1ccc(C(=O)/C=C/Nc2ccc(S(=O)(=O)Nc3cc(OC)nc(OC)n3)cc2)c(OC)c1 | inactive
4 | C#CCOCCOCCOCCNc1nc(N2CCN(C(=O)CCCCCCCCCCNC(=O)[C@H](CCCCN)n3cc(C)nn3)CC2)nc(N2CCN(C(=O)CCCCCCCCCCNC(=O)[C@H](CO)n3cc(CCCSC)nn3)CC2)n1 | 31.6 µM (active)
5 | Cc1cccc(-n2cnc(C(=O)N3CCN(C)CC3)c2)n1 | inactive
6 | CCOc1ccccc1NC(=O)c1sc2nc(-c3ccc(OC)cc3)ccc2c1N | inactive
7 | O=C(NCc1nc2ccccc2[nH]1)C1=C[C@@H](c2ccc(Br)cc2)C[C@@H](OCCCCO)O1 | 31.6 µM (active)
8 | C/C(CC(=O)Nc1cccc(C(F)(F)F)c1)=N\NC(=O)c1ccncc1 | inactive
9 | COc1ccc(C(=N)NOC(=O)/C=C/c2ccccc2)cc1 | inactive
10 | CCOC(=O)N/N=C/c1cn(CCCOc2ccc(C)cc2)c2ccccc12 | inactive
11 | COc1ccc(/C=C2/C(=O)ON=C2C)cc1Br | inactive
12 | COc1ccc(C(=O)Cn2c(C(C)=O)nc3ccccc32)cc1 | 33.6 µM (active)
13 | O=S(=O)(c1ccc(S)nc1)N1CCCCC1 | inactive
14 | Cn1cc(CN2CCN(Cc3ccc4c(c3)OCO4)CC2)c(-c2ccccc2F)n1 | inactive
15 | O=C(Nc1ccc(Cl)c(S(=O)(=O)N2CCOCC2)c1)c1ccc(OCC2CCCO2)cc1 (stereo unspecified) | 11.2 µM (active)
16 | COc1ccccc1Nc1nc2cc(C)ccc2cc1C#N | inactive
17 | Oc1ccc(NCc2cccs2)cc1 | inactive
18 | Cc1cc(C)c(S(=O)(=O)Nc2cc(SCC(=O)O)c(O)c3ccccc23)cc1C | 20 µM (active)
19 | COc1ccc(Cl)cc1NC(=O)CN(C)C1CCS(=O)(=O)C1 (stereo unspecified) | inactive
20 | COc1cccc(-c2ccc3c(N)c(C(=O)c4ccc(Cl)cc4)sc3n2)c1 | inactive
21 | O=C(NCCOc1ccccc1Cl)C(=O)c1c[nH]c2ccccc12 | inactive
22 | CCCCCCc1cc2cc(S(=O)(=O)c3ccc(Cl)cc3)c(=O)oc2cc1O | inactive
23 | Cc1ccc(-n2nc(C)c(NC(=O)CCl)c2C)cc1 | 39.8 µM (active)
24 | CCOC(=O)Nc1c2ccccc2nc2ccccc12 | inactive
25 | Cc1cccc(N/N=C(\C=O)C(=O)c2ccc(Br)cc2)c1 | 31.6 µM (active)
26 | COc1ccc(N2CCN(CC(=O)NC(=O)NC(C)(C)C)CC2)cc1 | inactive

Row | Compound | Potency
27 | O=C(NCc1ccc2c(c1)OCO2)c1cccnc1Cl | inactive
28 | Nc1c(C(=O)NCCN2CCOCC2)c2nc3ccccc3nc2n1-c1cccc(F)c1 | inactive
29 | CCC(=O)Nc1sc2c(c1C(N)=O)CCN(Cc1ccccc1)C2 | inactive
30 | N#Cc1nc(/C=C/c2ccc(F)cc2)oc1N1CCCCCC1 | inactive
31 | OC(CNc1ccccc1)Cn1ccc2ccccc21 (stereo unspecified) | inactive
32 | Cc1csc(N2CCN(c3cc4c(cc3Cl)nc(-c3ccncc3)n4CCCN3CCCC3)CC2)n1 | 35.5 µM (active)
33 | Cc1ccc(C(=O)Nc2c(C)cc(-c3ccccc3)oc2=O)cc1 | inactive
34 | COCCn1/c(=N/C(=O)c2cc(-c3cccs3)nc3ccccc23)sc2cc(S(N)(=O)=O)ccc21 | inactive
35 | CC(=O)Nc1sc2c(c1C(N)=O)CCN(Cc1ccccc1)C2 | inactive
36 | O=C(OCc1ccccc1)c1ccc(NCc2cc(O)ccc2O)cc1 | 8.91 µM (active)
37 | C=CCN1CCN(C(=O)CSc2ccccc2)CC1 | inactive
38 | Cn1nnnc1SCc1cccc2ccccc12 | inactive
39 | COc1ccc2nc(Nc3ccccc3)sc2c1 | inactive
40 | CC(C)(C)c1ccc(C(=O)CC(Sc2ccc(Cl)cc2)C(=O)O)cc1 (stereo unspecified) | 39.8 µM (active)
41 | COc1cc(OC)c(OC)cc1CNCC1COc2ccccc2O1 (stereo unspecified) | inactive
42 | Cc1ccc(Cl)c(NC(=O)CSc2nnc(O)n2C2CC2)c1Cl | inactive
43 | CC(=O)NN1C(=O)c2ccc3c4c(ccc(c24)C1=O)C(=O)N(NC(C)=O)C3=O | 25.1 µM (active)
44 | CC[C@]12c3[nH]c4ccc(Cl)cc4c3CCN1C(=O)[C@@H](CC(=O)NCCC1=CCCCC1)C[C@@H]2C(=O)N1CCN(C(=O)c2ccco2)CC1 | 25.1 µM (active)
45 | COC(=O)c1nc2n(n1)C(c1cc(OC)ccc1OC)C=C(c1ccc(Br)cc1)N2 (stereo unspecified) | inactive
46 | C[C@H](NC(=O)c1ccc(Cl)cc1)C(=O)OCn1nnc2ccccc2c1=O | 8.91 µM (active)
47 | C=CCn1c(=N)c(C(=O)NCCCOC)cc2c(=O)n3ccccc3nc21 | inactive
48 | COc1cccc(N=Nc2ccc3cccnc3c2O)c1 | 11.2 µM (active)
49 | Cc1c(O)c(CN2CCCCC2)cc2c3c(c(=O)oc12)CCC3 | inactive
50 | COc1cc(/C=C/C=C2/CC/C(=C/C=C/c3ccc(O)c(OC)c3)C2=O)ccc1O | 13.4 µM (active)
51 | CC1CCCN(Cc2c(O)ccc3c2O/C(=C\c2ccco2)C3=O)C1 (stereo unspecified) | inactive
52 | CC(=O)NCCNC(=O)c1ccc(Sc2ccccc2)c([N+](=O)[O-])c1 | inactive

Row | Compound | Potency
53 | O=C(NC(=O)c1c(F)cccc1F)O/N=C1\CCCc2occc21 | inactive
54 | Cc1ccc(Cl)cc1N1CCN(C(=O)c2cnn(-c3ccc(Cl)cc3)c2C2CCNCC2)CC1 | 39.8 µM (active)
55 | CCOC(=O)[C@]12CCC=C1N(Cc1cccc3ccccc13)C(=O)[C@H](CC(=O)NCc1ccc(OC)c(OC)c1)C2 | 39.8 µM (active)
56 | CN(Cc1ccc(Cl)s1)C(=O)CCl | 23.8 µM (active)
57 | COC(=O)c1c(NC(=O)c2ccc(S(=O)(=O)N3CC(C)OC(C)C3)cc2)sc2c1CCN(C)C2 (stereo unspecified) | inactive
58 | COc1ccc(-c2nn(-c3ccccc3)cc2/C=N/N2C(=O)CSC2=S)cc1 | 39.8 µM (active)
59 | COc1ccc(CNCc2c(O)c(Cl)cc3c(C)c(C)c(=O)oc23)c(OC)c1 | inactive
60 | CC(C)CNC(=O)COC(=O)c1c2c(nc3ccccc13)/C(=C\c1cccs1)CC2 | inactive
61 | C#CCOc1ccc(C2C3=C(CCCC3=O)N(CC(=O)O)C3=C2C(=O)CCC3)cc1Br | inactive
62 | CC(=O)c1c(C)[nH]c(C(=O)CN2C(=O)NC(C)(CCC(C)C)C2=O)c1C (stereo unspecified) | inactive
63 | COc1ccccc1/C=C/c1nc(C#N)c(N(C)C)o1 | inactive
64 | Cc1nc2c(-c3ccc(Cl)cc3)cnn2c2c1CCC2 | inactive
65 | Oc1c(Cl)cc(Cl)cc1C1=NNC(c2ccc(Cl)cc2)C1 (stereo unspecified) | inactive
66 | COc1ccc(-c2cc(NC=O)c3ncc(-c4cnn(C)c4)n3c2)cc1 | inactive
67 | Cc1cc2oc(=O)cc(Cn3ncc(Cl)c(Cl)c3=O)c2cc1Cl | 39.8 µM (active)
68 | Cn1c(=O)[nH]c(=O)c2c1nc(Br)n2Cc1ccc(Cl)cc1 | inactive
69 | Nc1nc(N)c2cc(CNc3ccc(Cl)c(Cl)c3)ccc2n1 | 11.2 µM (active)
70 | O=C1/C(=C/c2ccco2)Oc2c1ccc(O)c2CN1CCCCC1 | inactive
71 | Cn1c(=O)n(CCOc2ccc([N+](=O)[O-])cc2)c2ccccc21 | inactive
72 | COc1cc(OC)c(-c2cc(C(=O)NCc3ccc(F)cc3)c3c(-c4ccccc4)[nH]nc3n2)cc1OC | 44.7 µM (active)
73 | CN1CCN(c2ccc3sc(-n4ccc5ccccc54)nc3c2)CC1 | 39.8 µM (active)
74 | Cc1cccc(OCCn2c(NC(=O)c3ccco3)nc3ccccc32)c1 | 39.8 µM (active)
75 | CCc1c(C)c2cc(Cl)c(O)c(CN3CCCC3)c2oc1=O | inactive
76 | Cc1nc(-c2ccc(S(=O)(=O)Oc3ccc(Cl)cc3Cl)s2)cs1 | inactive
77 | COc1ccc(C2CC(c3ccc(Cl)cc3)=NN2c2ccc(S(N)(=O)=O)cc2)cc1 (stereo unspecified) | inactive
78 | Nc1c(C(=O)Nc2ccccc2)sc2nc(N3CCOCC3)c3c(c12)CCCC3 | inactive

Row | Compound | Potency
79 | Cc1ccc(NC(=O)CSC(C)C(=O)OCc2cc(=O)oc3cc(O)ccc23)cc1 (stereo unspecified) | inactive
80 | COc1ccc(CC(=O)Nc2nn(C)c3nc4c(C)cccc4cc23)cc1 | inactive
81 | COc1ccc(C#Cc2c(C=O)n(C)c3ccccc23)cc1 | inactive
82 | N#Cc1c(C(F)(F)F)cc(O)n2c1nc1ccccc12 | inactive
83 | O=c1nc2n(CCO)c3ccccc3cc-2c(=O)[nH]1 | inactive
84 | NC(=O)c1nsc(C(=O)N(Cc2cccnc2)C(C(=O)NC2CCCC2)c2ccc(F)cc2)c1N (stereo unspecified) | inactive
85 | C=C1[C@@H](O)[C@H](CC(C)C)N(Cc2ccccc2Br)S1(=O)=O | 28.2 µM (active)
86 | CCN(CC)c1ccc2c(Cl)cc(=O)oc2c1 | inactive
87 | O=c1c2ccccc2nc(/C=C/c2c[nH]c3ccccc23)n1CCO | inactive
88 | Cc1ccc(/C=N/Nc2nc3ccccc3s2)o1 | inactive
89 | N#CC(Sc1ccccn1)c1ccc(Cl)cc1 (stereo unspecified) | inactive
90 | Cc1ccc2nc(-c3ccc(NS(=O)(=O)c4c(C)n(C)c(=O)n(C)c4=O)cc3)sc2c1 | inactive
91 | CCOC(=O)N1CCN(c2nc(-c3ccccc3)c3ccccc3n2)CC1 | inactive
92 | COc1ccc(N2CCN(C(=O)c3ccc(Cn4c(=S)[nH]c5ccc(N6CCOCC6)cc5c4=O)cc3)CC2)cc1 | inactive
93 | Cn1nnnc1SCCCNCc1cc(Br)ccc1OCc1ccccc1F | 25.1 µM (active)
94 | O=[N+]([O-])c1ccc(/C=[N+](\[O-])[C@@H]2CCCC[C@@H]2/[N+]([O-])=C/c2ccc([N+](=O)[O-])o2)o1 | 42.3 µM (active)
95 | CCC(C)N1CCC2(CC1)N=c1c3c(O)c4c(O)c(C)c5c(c4c1=N2)C(=O)[C@@](C)(OC=C[C@H](OC)[C@@H](C)[C@@H](OC(C)=O)[C@H](C)[C@H](O)[C@H](C)[C@@H](O)[C@@H](C)C=CC=C(C)C(=O)N3)O5 (stereo partly specified) | 22.4 µM (active)
96 | Cc1ccc(-n2c(C)cc(C(=O)COc3cccnc3[N+](=O)[O-])c2C)cc1 | inactive
97 | Cc1ccccc1-c1nc(C#N)c(N2CCCCC2)o1 | inactive
98 | Oc1nc(/C=C/c2cccc3ccccc23)nc2ccccc12 | inactive
99 | CCCCN(CCCC)CC(O)Cn1c2ccccc2c(=O)c2ccccc21 (stereo unspecified) | inactive
100 | CCc1ccccc1NC(=O)CN(C)C(=O)Cn1ncc(Cl)c(Cl)c1=O | 35.5 µM (active)
101 | COC(=O)c1sc(-c2ccc(Cl)cc2)cc1NC(=O)/C=C/C(=O)O | 28.2 µM (active)
